Source: PubChem (National Center for Advancing Translational Sciences (NCATS))
PI5P4K alpha inh – blocks human PI5P4K alpha kinase activity. PI5P4Kalpha enzyme, ADP-Glo luminescence, 60 min; stronger effect = lower value. AID 652105. actives 1.2% (n = 330,000). max response, %; active = max response of -50% or lower; inconclusive = between -30% and -50%; inactive = -30% or higher; also: value at the top dose of about 77 µM
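Single end-point luminescence (ADP-Glo) quantified ADP from PI5P4Kalpha turnover; ATP 5 microM final, 1 h at RT, 0.1% CHAPS and 0.28 mM EGTA in HEPES pH 7.4.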
Akt phos inh – Akt phosphorylation inhibition. Neuro2A IGF-stimulated pAkt S473 HTRF, 20 min; stronger effect = lower value. activity change, % for hits at 50 µM. actives 0.32% (n = 360,000); in the data active = activity change below about -80%; inconclusive = mostly about -51% to -80%
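Single-point screen (50 µM final compound) in Neuro2A cells stimulated 20 min with 6 nM IGF at 37 deg C. After lysis, Ser473-phosphorylated Akt read by HTRF (ex 330 nm, em 615/665 nm) as the 665/615 ratio.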
PI4K2A inh – inhibitors of human PI4K2A; AID 1346378; activity change, negative = inhibition, % at 76.9 µM; purified PI4K2A, ADP-Glo luminescence, 1 h; stronger effect = lower value; actives 0.13% (n = 420,000); Q9BTU6; in the data active = activity change below about -50%; inconclusive = mostly about -30% to -49%;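 also: -100% = wells without enzyme as full effect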
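PI4K2A activity was measured by ADP-Glo luminescence: enzyme (4 ug/mL stock) and phosphatidylinositol (1.2 mM stock) in Tris pH 7.5/MgCl2/EGTA/Triton X-100 buffer were reacted with ATP (300 microM stock) for one hour at ambient temperature.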
Six1-Eya2 blk – Six1/Eya2 interaction inhibition; Q15475+O00167; AlphaScreen GST-Six1/His-Eya2 binding, biochemical; stronger effect = lower value; activity change, % (test concentration not listed); actives 0.56% (n = 360,000); AID 651725
Target sequence (O00167 whole entry, looked up): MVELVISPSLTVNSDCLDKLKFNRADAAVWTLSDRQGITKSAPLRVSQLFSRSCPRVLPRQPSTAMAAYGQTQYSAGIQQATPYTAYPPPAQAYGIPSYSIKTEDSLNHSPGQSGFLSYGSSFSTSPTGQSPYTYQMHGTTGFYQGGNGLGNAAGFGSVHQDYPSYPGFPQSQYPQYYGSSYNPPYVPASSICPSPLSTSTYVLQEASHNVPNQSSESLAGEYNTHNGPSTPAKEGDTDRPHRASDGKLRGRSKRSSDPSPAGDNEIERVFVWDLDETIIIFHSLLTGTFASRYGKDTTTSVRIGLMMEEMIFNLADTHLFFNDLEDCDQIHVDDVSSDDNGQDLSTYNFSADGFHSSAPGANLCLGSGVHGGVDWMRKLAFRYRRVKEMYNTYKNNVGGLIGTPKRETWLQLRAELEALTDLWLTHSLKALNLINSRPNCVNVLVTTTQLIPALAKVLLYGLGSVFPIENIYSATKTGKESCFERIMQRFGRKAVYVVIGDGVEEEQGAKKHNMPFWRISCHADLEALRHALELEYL
Target sequence (Q15475 whole entry, looked up): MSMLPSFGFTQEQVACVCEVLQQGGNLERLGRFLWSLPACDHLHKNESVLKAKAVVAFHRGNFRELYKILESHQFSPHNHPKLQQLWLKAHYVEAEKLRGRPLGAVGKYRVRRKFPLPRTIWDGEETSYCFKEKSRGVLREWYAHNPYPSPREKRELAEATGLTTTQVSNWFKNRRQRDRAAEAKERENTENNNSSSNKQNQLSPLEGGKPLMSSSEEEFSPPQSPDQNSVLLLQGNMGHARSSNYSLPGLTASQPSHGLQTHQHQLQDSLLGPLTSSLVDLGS
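Homogeneous AlphaScreen proximity assay pairing GST-Six1 with His-tagged Eya2 (added as 5X mix: 250 nM and 500 nM) in 50 mM Tris pH 8.0, 300 mM NaCl, 1 mM TCEP. Glutathione donor and nickel acceptor beads; 1 h, 37 °C, dark.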
CtBP-E1A blk – blocks the CtBP interaction with E1A; AlphaScreen GST-E1A/His-CtBP binding, 1536-well; stronger effect = lower value; activity change, % (test concentration not listed); actives 0.49% (n = 340,000)
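Protein mix (5X: 125 nM each GST-E1A, His-CtBP) was incubated with pinned compound 2 h at 37 deg C in dark, in 50 mM Tris pH 8.0 buffer with 300 mM NaCl. Glutathione donor and nickel acceptor beads followed; AlphaScreen signal read after 1 h.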
Numbers without * were called inactive. The list is not random: actives were taken first. Their share in the collection is about 1.8%. Rule as the data show it, unless noted: active = activity change below about -65%; inconclusive = mostly about -30% to -63%; inactive = weaker than that. Unless noted, % is scaled to controls: 0 for no effect and ±100 for the full control effect.

`CCc1ccc(Nc2n[n+](-c3ccccc3)c(-c3c(Cl)cccc3Cl)s2)cc1` gave PI5P4K alpha inh -79.8*, Akt phos inh inactive, PI4K2A inh -3.0, Six1-Eya2 blk inconclusive and CtBP-E1A blk inconclusive.
`COc1ccc(C2C(C(=O)c3ccco3)=C(O)C(=O)N2CCOCCO)cc1OC` (configuration not stated) gave Akt phos inh -85.2%*, PI4K2A inh 7.0, Six1-Eya2 blk -1.3 and CtBP-E1A blk 1.5.
For Cc1ccc(Sc2c(C(=O)NCc3cccc(F)c3)[nH]c3ccccc23)cc1 the results were PI4K2A inh 5.6.
O=c1[nH]c2cc3c(cc2cc1CN(Cc1cccs1)Cc1nnnn1Cc1ccco1)OCCO3 was read as PI5P4K alpha inh -83.1*, Akt phos inh inactive, PI4K2A inh -27.2, Six1-Eya2 blk -22.7 and CtBP-E1A blk -9.3.
`O=C(CCCCC(=O)NN=Cc1ccccc1O)NN=Cc1ccccc1O` gave PI5P4K alpha inh -5.4, Akt phos inh inactive, PI4K2A inh 3.7, Six1-Eya2 blk -15.2 and CtBP-E1A blk -12.6.
Oc1ccc(CNc2ccccc2C(F)(F)F)c2cccnc12 was read as PI4K2A inh -13.7.
For COc1cccc(C(C)=C2SC(=S)NC2=O)c1 the results were PI5P4K alpha inh -71.0*, Akt phos inh inactive, PI4K2A inh 4.9, Six1-Eya2 blk -4.2 and CtBP-E1A blk 18.1.
CC(C)CC(N)c1csc(Nc2ccc(C(F)(F)F)cn2)n1 (configuration not stated) was read as PI5P4K alpha inh 12.1, Akt phos inh inactive, PI4K2A inh -5.6, Six1-Eya2 blk -5.1 and CtBP-E1A blk inconclusive.
Screening Nn1c(=S)[nH]c2sc3c(c2c1=O)CCCC3 returned PI5P4K alpha inh -70.1*, Akt phos inh inactive, PI4K2A inh -2.3, Six1-Eya2 blk -19.1 and CtBP-E1A blk -9.7.
O=S(=O)(O)c1cc(Cl)cc(N=Nc2ccc(O)cc2O)c1O was read as PI5P4K alpha inh -98.5*, Akt phos inh inactive, PI4K2A inh -18.0, Six1-Eya2 blk -91.7* and CtBP-E1A blk -89.6*.
Screening O=C(N/N=C/c1cc([N+](=O)[O-])ccc1O)c1c[nH]c2ccccc12 returned PI5P4K alpha inh 2.3, Akt phos inh inactive, PI4K2A inh -0.6, Six1-Eya2 blk -85.9* and CtBP-E1A blk -78.0*.
Screening N=C1/C(=C\c2ccc(SCc3ccccc3)o2)C(=O)N=C2SC(CC(=O)N3CCOCC3)=NN12 returned PI5P4K alpha inh -28.2, Akt phos inh inactive, PI4K2A inh -4.1 and Six1-Eya2 blk -5.8.
For c1ccc(-c2nnc(-c3ccccn3)c(-c3ccccn3)n2)nc1 the results were PI5P4K alpha inh -6.4, Akt phos inh inactive, PI4K2A inh 3.2, Six1-Eya2 blk -21.8 and CtBP-E1A blk inconclusive.
For O=C1CCC(C(=O)OCC(=O)Nc2ccccc2Br)=NN1 the results were PI5P4K alpha inh 2.1, Akt phos inh inactive, PI4K2A inh 3.5, Six1-Eya2 blk 12.5 and CtBP-E1A blk 0.3.
CCCS(=O)(=O)N1CCCC(C(=O)NCc2ccc3c(c2)OCO3)C1 (configuration not stated) was read as PI5P4K alpha inh 5.7, Akt phos inh inactive, PI4K2A inh 3.8, Six1-Eya2 blk 9.1 and CtBP-E1A blk -2.3.
`CC1(C)CC(=O)C(C(C2=C(O)CC(C)(C)CC2=O)c2ccc(Br)s2)C(=O)C1` (configuration not stated) gave PI5P4K alpha inh -79.6*, Akt phos inh inactive, PI4K2A inh inconclusive, Six1-Eya2 blk 0.1 and CtBP-E1A blk -11.0.
`C[C@@H](C(=O)NCc1ccccc1)[C@@H]1C[C@@]1(C)[C@@H](NC(=O)OCc1ccccc1)c1ccccc1` gave PI5P4K alpha inh -2.8, Akt phos inh inactive, PI4K2A inh 0.7, Six1-Eya2 blk 2.9 and CtBP-E1A blk 5.2.
Screening Cc1nc2ccccc2c(=O)n1NC(=O)/C=C/c1ccccc1 returned PI5P4K alpha inh -7.4, Akt phos inh inactive, PI4K2A inh 3.8, Six1-Eya2 blk -0.4 and CtBP-E1A blk -11.1.
Oc1ccc(Nc2ccccc2F)c2cccnc12 was read as PI4K2A inh -51.9*.
